Source: PubChem (National Center for Advancing Translational Sciences (NCATS))
The list is not random: actives were taken first. Their share in the collection is about 2.4%.
D2 PAM-1: positively modulates the human D2 dopamine receptor allosterically; P14416; HEK293 T-REx D2, calcium flux, EC20 dopamine potentiation; AID 485347; 0.34% of 340,000 active; potentiation, % at 10 µM;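 active = potentiation over 3 SD above the plate norm, cut at about 30% in these data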
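Primary screen. Calcium kinetics in induced HEK293 T-REx D2 cells: compound pre-addition 180 s, EC20 dopamine, 180 s more.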
D2 antagonist: antagonizes the human D2 dopamine receptor; P14416; HEK293 TREx D2 cells, calcium flux, dopamine EC80; inhibition, % at 10 µM; 2% of 340,000 active; in the data active = inhibition above about 30%; inactive = below that, where a call was filed
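Calcium mobilization kinetics were recorded at 1 s intervals in tetracycline-induced HEK293 T-REx D2 cells, first for 180 s after compound addition and then 180 s after EC80 dopamine.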
D2 PAM-2: potentiates the human D2 dopamine receptor allosterically. DiscoveRx D2 beta-arrestin cells, luminescence, 90 min; 100% = 57 uM dopamine signal. potentiation, % (concentration not given with the values). 0.23% of 360,000 active. AID 624464; in the data active = potentiation above about 50%; inconclusive = mostly about 30% to 49%
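PathHunter D2 cells, attached overnight at 37 deg C, received compound in DMSO plus dopamine at EC20 (50 nM final) for 90 min at 37 deg C. Beta-arrestin recruitment was read as luminescence after 1 h with detection reagent at ambient temperature.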
D2 ag-1: D2 dopamine receptor (human) agonism; P14416; HEK293 T-REx D2 cells, calcium flux agonist mode; activation, % at 2 µM; 0.53% of 340,000 active; AID 485358;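 active = activation over 3 SD above normal in the single-dose calcium agonist read, cut at about 30% in these data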
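Tetracycline-induced HEK293 T-REx cells with force-coupled D2 receptor, plated overnight at 30 C, loaded with no-wash calcium dye. After a 10 s baseline, compound was pin-added and calcium flux read kinetically for 180 s; calcium rises flagged agonists.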
D2 ag-2: human D2 receptor agonism in beta-arrestin assay; DiscoveRx PathHunter D2 beta-arrestin, luminescence, 90 min; 100% = 57 uM dopamine signal; activation, % (no concentration beside the values); 0.084% of 360,000 active; AID 624465; in the data active = activation above about 40%; inconclusive = between about 15% and that limit
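Agonist mode: compounds alone added to overnight-plated D2 PathHunter cells for 90 min at 37 C, with 57 uM final dopamine (EC100) defining full response. Beta-arrestin recruitment detected by chemiluminescent reagent, read after 1 h at ambient temperature.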
D3 ag: D3 receptor agonism confirmed, beta-arrestin readout. DiscoveRx D3 beta-arrestin cells, luminescence, 90 min. shares compounds with D2 ag-1. 4% of 2,300 active. AID 720506. Potency, µM (series often up to 76.9 µM), most hits filed as activators; also: nearly all actives have a fitted effect of over 70% in size
Target sequence (P35462 whole entry, looked up): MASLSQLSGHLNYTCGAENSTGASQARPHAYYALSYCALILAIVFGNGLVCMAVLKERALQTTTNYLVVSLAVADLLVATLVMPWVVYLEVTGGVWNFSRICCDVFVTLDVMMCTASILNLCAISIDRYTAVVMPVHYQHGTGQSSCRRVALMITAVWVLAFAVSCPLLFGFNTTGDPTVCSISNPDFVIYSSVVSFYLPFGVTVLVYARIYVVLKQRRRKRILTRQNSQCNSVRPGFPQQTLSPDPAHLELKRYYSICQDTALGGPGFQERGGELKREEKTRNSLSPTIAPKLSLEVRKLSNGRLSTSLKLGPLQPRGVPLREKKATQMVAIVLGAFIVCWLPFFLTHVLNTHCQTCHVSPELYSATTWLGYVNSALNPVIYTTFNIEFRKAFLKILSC
D2 ag-3: D2 receptor agonism, beta-arrestin counterscreen. Potency, µM (top dose mostly 76.9 µM), most hits filed as activators. shares compounds with D2 ag-1. AID 720507. DiscoveRx PathHunter D2 beta-arrestin, luminescence, 90 min; response scale: percent relative to full dopamine signal. 5.9% of 2,300 active; also: nearly all actives have a fitted effect of over 70% in size
Each line names hits and unclear results; the compound was inactive in the other large screens (follow-up assays come after a bar, where shown). Unless noted, calls follow the shape of the dose curve; as a rule, active = well fitted activation curve with a large enough effect; inconclusive = small, poorly fitted or top-dose-only effect; inactive = flat fitted curve, though single readings scatter.

CCc1ccc2c(CN3CCC(C(=O)OC)CC3)cc(=O)oc2c1	D2 antagonist 106, D2 ag-1 106, D2 ag-2 66 | D3 ag 4µM | D2 ag-3 8.9µM
O=C(CN1C(=O)NC2(CCCCCC2)C1=O)N1CCN(c2ccc(F)cc2)CC1	none
CN(Cc1ccccc1)C(=O)c1ccc(NC(=O)Cc2cccc(NC(=O)C3CCN(C(=O)C4CCC4)CC3)c2)cc1	none | D3 ag inactive | D2 ag-3 inactive
COc1ccc(OC2C(=O)N(c3ccc(C)c(C)c3)C2c2ccc(OC)c(OC)c2)cc1 (centres undefined)	D2 ag-1 54 | D3 ag inactive | D2 ag-3 inactive
CCOC(=O)C1CCN(CC(O)COc2ccc(C(C)=O)cc2)CC1 (centres undefined)	D2 antagonist 31, D2 ag-1 41 | D3 ag inactive | D2 ag-3 inactive
Cn1c(C=O)c(C#CC(C)(C)O)c2ccccc21	none | D3 ag inactive | D2 ag-3 inactive
O=C1C=C(c2cc3ccccc3s2)C[C@@H](c2ccc(Cl)cc2)C1	none (no result: D2 PAM-1, D2 antagonist, D2 ag-1)
Cc1ccc(OCC(=O)NCC(=O)OCc2cc(=O)n3nc(C(C)C)sc3n2)cc1	none (no result: D2 antagonist, D2 PAM-2, D2 ag-2)
CCOC(=O)N1CCc2c(sc3c2c(=O)n(-c2ccccc2)c(=O)n3CC(=O)Nc2ccc(OC)cc2OC)C1	none (no result: D2 antagonist, D2 PAM-2, D2 ag-2)
CCCC12CN3CC(CCC)(CN(C1)C3c1c(C)[nH]c(=O)[nH]c1=O)C2=O (centres undefined)	none (no result: D2 antagonist, D2 PAM-2, D2 ag-2)
O=[N+]([O-])c1ccc(C(O)CN2CCN(c3ccccc3)CC2)cc1 (centres undefined)	D2 antagonist 46, D2 ag-1 60, D2 ag-2 inconclusive | D3 ag inconclusive | D2 ag-3 inconclusive
COc1ccc(N(Cc2cccs2)C(=O)COc2ccc(C(C)C)cc2)cc1	none (no result: D2 antagonist, D2 PAM-2, D2 ag-2)
Brc1ccc(CN2CCN(c3ccccc3)CC2)o1	D2 antagonist 50.5, D2 ag-1 72.0 | D3 ag inactive | D2 ag-3 inactive
O=C(Nc1ccnn1C1CCN(CCCC2CCCC2)CC1)c1ccccc1Cl	none
CCc1ccccc1NC(=O)C1CCCN(c2ncnc3onc(C)c23)C1 (centres undefined)	none (no result: D2 antagonist, D2 PAM-2, D2 ag-2)
Cc1ccc(C)c(N/C(N)=N/c2nc(C)cc(C)n2)c1	D2 ag-1 55.9 | D3 ag inactive | D2 ag-3 inactive
COc1cc2c3c(cccc3c1)C(=O)N(CCN1CCCC1)C2=O	none (no result: D2 PAM-1, D2 antagonist, D2 ag-1)
O=C(CCC(=O)N1CCOCC1)NCCc1ccccc1	none | D3 ag inactive | D2 ag-3 inactive
c1ccc2sc(SCSc3nc4ccccc4s3)nc2c1	D2 ag-1 32 | D3 ag inactive | D2 ag-3 inconclusive
c1ccc(CCN2CN(CCCN3CCOCC3)c3nc4ccccc4n3C2)cc1	D2 ag-1 55.7 | D3 ag inactive | D2 ag-3 inactive
COCCNC(=O)c1[nH]c2cc(C)ccc2c1Sc1ccc(Cl)cc1	none (no result: D2 antagonist, D2 PAM-2, D2 ag-2)
CC1=C(/C=C/C(C)=C/C=C/C(C)=C\C(=O)O)C(C)(C)CCC1	none (no result: D2 PAM-1, D2 antagonist, D2 ag-1)
Cc1ccc(N2C(=O)c3cccc4c(N5CCN(C)CC5)ccc(c34)C2=O)c2cccnc12	D2 ag-1 32.0 | D3 ag inactive | D2 ag-3 inactive
Cc1ccc(Nc2nc(N)nc(CN3CCN(c4ccccc4)CC3)n2)cc1Cl	D2 PAM-2 101.9, D2 ag-2 inconclusive (no result: D2 PAM-1, D2 antagonist, D2 ag-1) | D3 ag inactive | D2 ag-3 20µM
Cc1ccc(S(=O)(=O)N(C)C)cc1NC(=O)C1CCN(C(=O)Nc2ccccc2)CC1	D2 antagonist 73 | D3 ag inactive | D2 ag-3 inactive
CCN1C(=O)[C@H]2[C@@H](c3ccc(C)cc3)N3C(=O)N(c4ccccc4)C(=O)[C@@]3(Cc3ccc(Cl)cc3)[C@H]2C1=O	none
Cc1oc2c(C)c3oc(=O)c(CCC(=O)N4CCCCC4)c(C)c3cc2c1C	none (no result: D2 antagonist, D2 PAM-2, D2 ag-2)
O=C(Oc1ccc2ccccc2c1)c1ccco1	none
O=C(CSc1ccc2nnc(-c3ccncc3)n2n1)NCC1CCCO1 (centres undefined)	none | D3 ag inactive | D2 ag-3 inactive
COc1cccc(OCC(O)CN2CCN(c3ccc(F)cc3)CC2)c1 (centres undefined)	D2 antagonist 80, D2 ag-1 34 | D3 ag inactive | D2 ag-3 inactive
O=C(C1CCN(CC2CC=CCC2)CC1)N(CCc1ccccc1)Cc1ccccc1 (centres undefined)	none
O=C(CC(c1ccccc1)c1cc(Br)ccc1O)NCCCN1CCOCC1 (centres undefined)	none
Cc1cccc(NC(=O)CSc2nnc(CNC(=O)c3c(F)cccc3Cl)o2)c1C	none (no result: D2 antagonist, D2 PAM-2, D2 ag-2)
CN1CCn2cnc(C(=O)N[C@@H](Cc3ccccc3)C(=O)OC(C)(C)C)c2C1=O	none (no result: D2 PAM-1, D2 antagonist, D2 PAM-2, D2 ag-1)
Cc1ccc(S(=O)(=O)N2CCN(Cc3cc(Br)ccc3O)CC2)cc1	none (no result: D2 antagonist, D2 PAM-2, D2 ag-2)
Cc1ccc(NC(=O)COCc2cc(-c3cccs3)on2)cc1Cl	none (no result: D2 antagonist, D2 PAM-2, D2 ag-2)
O=C(NCCc1ccc(Cl)cc1)c1cnc2sc(N3CCCCC3)nn2c1=O	none (no result: D2 antagonist, D2 PAM-2, D2 ag-2)
CN(C)c1ccc(NC(=O)CCN2CCN(c3ccccn3)CC2)cc1	D2 antagonist 84.6, D2 PAM-2 inconclusive, D2 ag-1 80.1, D2 ag-2 inconclusive | D3 ag inconclusive | D2 ag-3 0.251µM
CC(C)C(=O)Nc1nnc(S(=O)(=O)N2CCCCCC2)s1	none
Cc1cccc(C)c1NC(=O)CN1CCN(C(=O)CN2C(=O)NC3(CCCCC3C)C2=O)CC1 (centres undefined)	D2 ag-1 40 | D3 ag inactive | D2 ag-3 inactive
Cc1ccc(-c2c[n+](CC(=O)Nc3c(C)cccc3C)c3n2CCC3)cc1	none
CC(C)(C)OC(=O)N1CCC(NC(=O)c2[nH]cnc2C(=O)Nc2ccc(Cl)cc2)CC1	none | D3 ag inactive | D2 ag-3 inactive
Cc1ccc2[nH]c(=O)c3cc(C(=O)N(C)Cc4ccco4)sc3c2c1	D2 ag-1 82 | D3 ag inactive | D2 ag-3 inactive
Cc1cc(C)c(NC(=O)c2sc3nc4c(cc3c2N)C(=O)CC(C)(C)C4)c(C)c1	D2 ag-1 44 | D3 ag inactive | D2 ag-3 inactive
O=C(Nc1cccc(F)c1)c1ccc(-c2ccccc2C(F)(F)F)o1	none (no result: D2 PAM-2, D2 ag-2)
COc1cccc(Cn2c(=O)cc(C)c3c(C)nn(-c4ccc(C)cc4)c32)c1	none (no result: D2 antagonist, D2 PAM-2, D2 ag-2)
CN(C)c1ccc(C(CNS(=O)(=O)c2ccc([N+](=O)[O-])cc2)N2CCCC2)cc1 (centres undefined)	none
Cc1ccc(OCC(O)CN2CCN(Cc3ccc4c(c3)OCO4)CC2)cc1C (centres undefined)	none
